Shown are actives, neighbours in structure and some others; about 21% of the full set was active somewhere.
Shiga toxin inh = A qHTS for Small Molecule Inhibitors of Shiga Toxin. Vero cells, Shiga toxin protein synthesis inhibition reporter. inhibition, % at 38.7 µM. hit rate 9.2% among 290,000; in the data active means inhibition mostly above about 28%, no sharp cut-off; inactive means mostly below about 43%
Pf growth 96h = Primary qHTS for delayed death inhibitors of the malarial parasite plastid, 96 hour incubation. P. falciparum luciferase reporter growth, 96 h. Potency, µM (titrated, usually from 28.7 µM), hits mostly inhibitors. hit rate 6.9% among 320,000. AID 504834, 2011
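Cell-based qHTS: luciferase-tagged P. falciparum in erythrocytes (2% hematocrit, 0.05% parasitemia final) incubated with compounds for 96 hours, 37 C, 5% CO2; luciferase detection reagent then added and luminescence measured.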
NS1 function inh = qHTS Assay for Inhibitors of Influenza NS1 Protein Function. Potency, µM (top dose mostly 46.1 µM). hit rate 0.4% among 270,000. AID 2326, 2010; calls by dose curve; further: actives are rising curves; nearly all actives have a fitted effect of over 50% in size
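OD600 was taken as the measure of yeast growth restored by compound in an NS1-expressing S. cerevisiae strain. Cells had been washed out of glucose medium and diluted 1:100 into galactose -URA medium, pH 6.0.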
FBPA Giardia inh = qHTS Assay for Inhibitors of Fructose-1,6-bisphosphate Aldolase from Giardia Lamblia. A8B2U2. purified Giardia FBPA. Potency, µM (top dose mostly 59.6 µM), hits mostly inhibitors. hit rate 0.71% among 290,000; further: nearly all actives have a fitted effect of over 55% in size
Target sequence (A8B2U2 whole entry, looked up): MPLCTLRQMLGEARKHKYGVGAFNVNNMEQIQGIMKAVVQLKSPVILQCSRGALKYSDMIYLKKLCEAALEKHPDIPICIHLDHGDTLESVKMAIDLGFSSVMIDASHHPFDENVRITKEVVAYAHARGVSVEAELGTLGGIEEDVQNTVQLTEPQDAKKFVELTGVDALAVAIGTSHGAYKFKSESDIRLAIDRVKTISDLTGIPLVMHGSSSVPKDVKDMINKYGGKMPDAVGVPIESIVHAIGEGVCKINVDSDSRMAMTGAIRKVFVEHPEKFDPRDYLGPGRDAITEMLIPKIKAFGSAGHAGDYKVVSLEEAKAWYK
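Giardia FBPA (40 nM reagent) was preincubated 10 min at RT with compound (up to 57.5 uM final), then substrate plus GAPDH/TPI/NAD/arsenate coupling system with diaphorase/resazurin was added; resorufin fluorescence (525/598 nm) was read after 20 min.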
Pf growth 48h = Primary qHTS for delayed death inhibitors of the malarial parasite plastid, 48 hour incubation | hit rate 5.9% among 310,000 | P. falciparum luciferase growth in erythrocytes, 48 h | Potency, µM (top dose mostly 28.7 µM), usual class: inhibitors
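Growth was read as firefly luciferase luminescence after a 48 h, 37 C, 5% CO2 exposure of compounds to reporter-bearing P. falciparum cultures (0.1% parasitemia, 2% hematocrit final) in Albumax-supplemented RPMI 1640.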
Cycloheximide cs = Cycloheximide Counterscreen for Small Molecule Inhibitors of Shiga Toxin; cell reporter, cycloheximide protein synthesis inhibition counterscreen; max response, %; hit rate 12% among 300,000; in the data active means max response mostly above about 13%, no sharp cut-off; inactive means mostly below about 14%; further: read at 38.3 µM for the half of the compounds with a filed dose
Of the large screens only hits and unclear results are named; the others gave an inactive call. Unless noted, the call rests on the fitted dose curve; in most records, active means well fitted curve in the direction sought with a large enough effect; inconclusive means small, poorly fitted or top-dose-only effect, or another doubt; inactive means no such curve, though single readings can be large; an effect the other way counts as inactive or inconclusive.

COc1ccc(-c2cc(C(F)F)n3ncc(C(=O)Nc4cc(C)on4)c3n2)cc1	Pf growth 48h 4.1µM, Cycloheximide cs 28
Nc1c(C(=O)Nc2ccc(S(=O)(=O)N3CCCC3)cc2)sc2nc3cc4c(cc3cc12)CCC4	Shiga toxin inh 22, Pf growth 48h 1.9µM, Cycloheximide cs 27
O=C(Cc1ccc(-n2c(=O)[nH]c3ccccc3c2=O)cc1)N1CCN(c2ccccc2)CC1	Pf growth 48h 12µM
COc1cc(OC)c(C2=NOC(C(=O)Nc3c(C)nn(CC(=O)N4CCCC4)c3C)C2)cc1Cl (stereo unspecified)	Pf growth 96h 5.9µM
Cc1ccc(C(=O)C2CCN(CC(=O)NC3CCCC3)CC2)cc1	none
CCOC(=O)C1CCN(C(=O)CCc2c(C)nc3ncnn3c2C)CC1	Pf growth 96h 14.7µM (no result: Pf growth 48h)
COc1cc2c(cc1NC(=O)c1ccc(C)c([N+](=O)[O-])c1)oc1ccccc12	none
Cc1nc(Nc2cccc(F)c2)c2oc3ccccc3c2n1	Shiga toxin inh 97, Cycloheximide cs 28
CN(C)Cc1c(O)ccc2occ(C(=O)c3ccc(F)cc3)c12	none
Cc1noc(C)c1S(=O)(=O)N1CCc2nc(-c3ccccc3)c3c(c2C1)CO[C@@H](C)C3	none (no result: Shiga toxin inh, Pf growth 96h, NS1 function inh, Pf growth 48h, Cycloheximide cs)
COCC(C)NC(=O)c1cc(-c2ccc(OC)c(OC)c2)on1 (stereo unspecified)	Pf growth 96h inconclusive
O=C(CSCc1ccccc1)Nc1cccc(C(=O)Nc2ccccc2C(=O)O)c1	none
O=C(Cc1ccc(-n2c(=S)[nH]c3ccccc3c2=O)cc1)N1CCN(c2ccccc2)CC1	none (no result: Pf growth 48h)
CCOCc1c(C(=O)Nc2ccccc2N2CCN(C)CC2)oc2ccccc12	Pf growth 96h 13µM, Pf growth 48h inconclusive (no result: Shiga toxin inh, NS1 function inh, FBPA Giardia inh, Cycloheximide cs)
O=[N+]([O-])c1ccc(N/N=C2\CC3CC=CC23)c([N+](=O)[O-])c1 (stereo unspecified)	none (no result: NS1 function inh)
Cc1ccc(C(OC(=O)c2ccco2)C(=O)NC(C)(C)C)cc1 (stereo unspecified)	none
CCOC(=O)c1ccc(-c2c(C)cc3oc(=O)cc(-c4ccccc4)c3c2C)cc1	Cycloheximide cs 31.6 (no result: Pf growth 96h, NS1 function inh, Pf growth 48h)
CC1CCN(S(=O)(=O)c2cccc(C(=O)Nc3nncs3)c2)CC1	none
O=C(NNC(=O)C1C2C=CC(C2)C1C(=O)O)c1cc(Cl)ccc1O (stereo unspecified)	Cycloheximide cs 19 (no result: FBPA Giardia inh)
COc1cccc(C(C)NC(=O)Nc2cc(Cl)ccc2OC)c1 (stereo unspecified)	Pf growth 48h inconclusive
O=C(NCCCN1CCCC1=O)C(=O)NCC1OCCCN1S(=O)(=O)c1cc(F)ccc1F (stereo unspecified)	none (no result: FBPA Giardia inh)
COc1cccc(-c2ncc3ccccc3c2COC(=O)N(C)C)c1	Pf growth 96h inconclusive (no result: Shiga toxin inh, NS1 function inh, FBPA Giardia inh, Cycloheximide cs)
Cc1cccc(N(C(=O)CNC(=O)c2ccco2)C(C(=O)NC2CCCC2)c2cccnc2)c1C (stereo unspecified)	none (no result: FBPA Giardia inh)
CCOC(=O)COc1nc2c(c(-c3ccco3)c1C#N)CCc1ccccc1-2	Shiga toxin inh 42
O=C(Nc1cccc(C(F)(F)F)c1)c1cccnc1NCCO	FBPA Giardia inh inconclusive
Cc1ccc(C)c(OCC(=O)O/N=C(\N)c2ccccn2)c1	Shiga toxin inh 88, Cycloheximide cs 28
Cc1ccc2c(C)c(C(=O)N3CCN(Cc4ccccn4)CC3)oc2c1C	Pf growth 96h inconclusive, Cycloheximide cs 17.0 (no result: FBPA Giardia inh)
CC(NC(=S)Nc1ccccc1Cl)C(c1cccs1)N1CCCC1 (stereo unspecified)	Pf growth 96h 12µM, Pf growth 48h inconclusive
CCN1C(=O)c2cccc3c(S(=O)(=O)Nc4ccc(OC)cc4OC)ccc1c23	Pf growth 96h inconclusive
Clc1ccc(NCc2cccnc2)cc1	none (no result: Pf growth 48h)
N#Cc1nc(-c2ccccc2F)oc1N1CCCCC1	none (no result: Pf growth 48h)
CC(=O)Oc1cc(-c2coc3cc(OC(C)=O)c(OC(C)=O)c(OC(C)=O)c3c2=O)cc(OC(C)=O)c1OC(C)=O	FBPA Giardia inh 5.61µM (no result: Shiga toxin inh, Pf growth 96h, NS1 function inh, Pf growth 48h, Cycloheximide cs)
O=C(Cn1ncc2ccccc21)N1CCc2ccccc21	Pf growth 96h 4.65µM, NS1 function inh inconclusive
CC(=O)Nc1cc2nc(C)n(Cc3ccccc3[N+](=O)[O-])c2nc1C	Pf growth 96h inconclusive
O=C(O)c1cc(N/N=C/c2c(O)ccc3ccccc23)ccc1Cl	Shiga toxin inh 160, FBPA Giardia inh inconclusive, Cycloheximide cs 63
CCC(=O)NC(=S)NNC(=O)c1ccc([N+](=O)[O-])cc1	Pf growth 96h 13µM, Pf growth 48h inconclusive
O=C(Nc1nccs1)c1ccc(COc2ccccc2Cl)o1	Shiga toxin inh 80.6, Pf growth 96h inconclusive, Cycloheximide cs 60.3 (no result: NS1 function inh)
COc1cccc(C(=O)Nc2nnc(SCC(=O)Nc3ccc(NC(C)=O)cc3)s2)c1	none (no result: FBPA Giardia inh)
CCOc1cc(N2CCOCC2)c(OCC)cc1NCC(=O)N1CCN(Cc2ccccc2)CC1	Pf growth 96h 5.9µM, FBPA Giardia inh inconclusive, Pf growth 48h inconclusive
CCOc1ccc(N/N=C(/C#N)C(N)=O)cc1	Shiga toxin inh 46, Cycloheximide cs 31
COc1cccc(C(=O)OC(C)C(=O)Nc2ccc3c(c2)OCO3)c1 (stereo unspecified)	none (no result: Shiga toxin inh, NS1 function inh, FBPA Giardia inh, Cycloheximide cs)
CCN(c1ccccc1)S(=O)(=O)c1nnc(NC(=O)C(C)C)s1	none
NC(=O)c1ccsc1NC(=O)COc1ccccc1	Shiga toxin inh 86, Cycloheximide cs 42 (no result: Pf growth 96h)
CCC(C)(C)C1CCC2(CC1)NC(=O)N(CC(=O)N(C)CC(=O)Nc1ccccc1C(F)(F)F)C2=O (stereo unspecified)	Shiga toxin inh 53, Pf growth 96h inconclusive, Cycloheximide cs 58 (no result: FBPA Giardia inh)
Cc1c(Cl)c(S(N)(=O)=O)cc(S(N)(=O)=O)c1NC(=O)c1ccc(Cl)cc1	none (no result: Shiga toxin inh, Pf growth 96h, FBPA Giardia inh, Pf growth 48h, Cycloheximide cs)
CC(C)(C)n1cnc2cc(NC(=O)c3ccc(Cl)cc3)ccc21	Shiga toxin inh 92, Cycloheximide cs 33
COc1ccc(OCc2n(CC(=O)OC3CC(C)CCC3C(C)C)c3ccccc3[n+]2C)cc1 (stereo unspecified)	Pf growth 96h inconclusive, Pf growth 48h 1µM
CN(C)c1ccc(C(=S)NCc2ccco2)cc1	Shiga toxin inh active, Cycloheximide cs 85
O=C(CS(=O)(=O)Cc1ccccc1)N1CCc2ccccc21	Cycloheximide cs 32.7
CC(=O)Nc1cccc(/C(C)=N/NC(=O)c2cc(-c3ccncc3)nc3ccccc23)c1	Pf growth 96h inconclusive, Pf growth 48h inconclusive
COc1ccc2c(c1)[nH]c1c(=O)n(CC3CCCO3)cnc12 (stereo unspecified)	Cycloheximide cs 28.3 (no result: Pf growth 48h)
O=C(CCl)NC(Cc1c[nH]c2ccc(OCc3ccccc3)cc12)C(=O)O (stereo unspecified)	Pf growth 96h inconclusive
CN(C)C1=NCCN1CCc1cccc(F)c1	none
OCl	none (no result: Shiga toxin inh, NS1 function inh, FBPA Giardia inh, Cycloheximide cs)
CC1Cc2ccccc2N1C(=O)CSc1nncs1 (stereo unspecified)	Pf growth 96h inconclusive (no result: Shiga toxin inh, NS1 function inh, FBPA Giardia inh, Cycloheximide cs)
Cc1cc(C)c(C#N)c(SCC(=O)c2ccccc2)n1	Pf growth 96h 4.7µM
CCN1c2ccccc2NC2N=C(OC)C(c3ccccc3)C21 (stereo unspecified)	FBPA Giardia inh inconclusive, Pf growth 48h inconclusive, Cycloheximide cs 18 (no result: Pf growth 96h)
CCOc1ccc(NC(=O)c2cccc(NC3=NC4CS(=O)(=O)CC4S3)c2)cc1 (stereo unspecified)	Pf growth 96h 8.3µM
